Results: ChEMBL document CHEMBL3988442, “University of Dundee, Small-Polar-MMV Screening Library” (2021)
Among all 48,000 compounds or so, about 13,000 (27%) showed an effect of 50% or more. The list shows a part of the results.

tested on: Wolbachia pipientis; assay: Anti-Wolbachia Cell-Based Screen; assay type: functional; set-up: scale not given: in the data most compounds retested in dose-response had high values; details: 5 µM

Row | SMILES | Percent Effect
1 | COc1ccc(NC(=O)c2nc3ccccc3n(C)c2=O)cc1OC | 120.1%
2 | Cc1oncc1C(=O)N1CCC(O)(CN2CCOCC2)C(C)(C)C1 (configuration not stated) | 29.5%
3 | COc1ccc([C@@H]2CN(c3cc(C(=O)O)ccn3)C[C@H]2N(C)C)cc1 | -11.81%
4 | CN(C)C(=O)c1cc(-c2ccncc2)[nH]n1 | 116.7%
5 | O=C(CC1CC1)N1CCO[C@H]2[C@H](OCCCn3cccn3)CC[C@@H]21.O=C(O)C(F)(F)F | 104.8%
6 | O=C(c1cnccn1)N1CCC(Oc2ncccc2Cl)CC1 | 33.47%
7 | CN1N=C(C(=O)N2CCCC(CCc3cccc(F)c3)C2)CCC1=O (configuration not stated) | -39.97%
8 | CCc1nc(N)sc1C(=O)N1CCCC(COc2cccc(C)c2)C1 (configuration not stated) | -15.03%
9 | Cc1nn(C)c2cnn(CC(=O)NCCc3ccccc3)c12 | -4.573%
10 | Clc1ccccc1Cn1cc(CNC2CCc3ncnn3C2)cn1 (configuration not stated) | 121.3%
11 | CCCS(=O)(=O)N1CCC2(CCC(=O)N(CCc3ccncc3)C2)CC1 | 3.257%
12 | CCOc1ccccc1C(CC(=O)Nc1ccccc1)NC(C)=O (configuration not stated) | -7%
13 | Cc1nc(CCN)cc(N2CCC(O)(c3ccccc3)C2)n1 (configuration not stated) | -17.84%
14 | CN(CCOCC(F)(F)F)CC1CCN(CCO)CC1 | -6.866%
15 | CC(O)CN1CCC(CN(C)Cc2cccc(C#N)c2)CC1 (configuration not stated) | -3.336%
16 | CNC(=O)CN1CCC(NC(=O)Cc2ccccc2OC(C)C)CC1 | -20.84%
17 | COCCOc1ccccc1C(=O)NCCN(C)C(C)C | 86.22%
18 | COCCC1(C(=O)O)CCN(c2cc(C)c3ccccc3n2)CC1 | -3.456%
19 | Cc1cc(C)nc(N2CCC(OCCN3CCCCC3)C2)n1 (configuration not stated) | 5.961%

Row | SMILES | Percent Effect
20 | O=C(CCc1ccccn1)N1CCSC2(CCCCC2)C1 | -3.003%
21 | CC1CN(Cc2cnn(C)c2)CCN1c1ccc2nncn2n1 (configuration not stated) | 114.2%
22 | O=S(=O)(C1CC1)N1CCC2(COCc3cnc(-c4cccnc4)nc32)C1 (configuration not stated) | 112.6%
23 | CS(=O)(=O)N1C[C@H]2CNC[C@@]2(C(=O)NCCOc2ccccc2)C1 | -7.447%
24 | NS(=O)(=O)c1ccc(CC(=O)N2CCCC(n3cccn3)C2)cc1 (configuration not stated) | -6.435%
25 | CN(CCC(O)c1ccccc1)c1cc(C2CC2)ncn1 (configuration not stated) | 7.591%
26 | COCCNC(=O)c1ccnn1-c1ccc2ccccn12 | -19.09%
27 | COCCOc1ncccc1CNC(=O)N1CCCCCC1 | 13.83%
28 | CC(C)CN1CCC(C(=O)NCCNC(=O)c2ccoc2)CC1 | 9.069%
29 | CN(C)C1CCCN(C(=O)NCCC(=O)N2CCCCCC2)C1 (configuration not stated) | 0.3491%
30 | O=C1c2cccnc2OC(CN2CCOCC2)CN1C1CCC1 (configuration not stated) | 113.2%
31 | CN(C)C(C(=O)NCC1(Cn2cccn2)CC1)c1ccc(F)cc1 (configuration not stated) | -7.743%
32 | Cc1ccc(S(=O)(=O)Nc2c(C)nn(C)c2C)cc1C | -30.32%
33 | CCCC(=O)N(Cc1ccncc1)C(C)CC (configuration not stated) | -14.56%
34 | Cc1noc(-c2ccnc(N3CCCN(C4CCOCC4)CC3)c2)n1 | -8.48%
35 | CC1c2ncc(COc3cccnc3)n2CCN1Cc1cnn(C)c1.O=C(O)C(F)(F)F.O=C(O)C(F)(F)F (configuration not stated) | 101.1%
36 | CCN(CC)C(=O)CN1CCCC1C(=O)N(C)C (configuration not stated) | 1.193%
37 | CN1CC2(CCN(Cc3cccnc3)CC2)c2cccc(F)c21.Cl | 16.02%
38 | Cc1noc(Cl)c1CCC(=O)N1CCc2sccc2C1 | 4.589%

Row | SMILES | Percent Effect
39 | Cc1cn2c(n1)CCC(NC(=O)CCCn1cncn1)C2 (configuration not stated) | 102.3%
40 | COc1ccc(C(C)NCc2nnc(C)s2)cc1F (configuration not stated) | -18.95%
41 | CS(=O)(=O)CCc1ncnn1-c1ccc(F)c(Cl)c1 | -1.677%
42 | Cc1c[nH]c(C2CCCN(Cc3cccc(C(=O)O)c3)C2)n1 (configuration not stated) | 79.24%
43 | CC(=O)N1CCC(Oc2cccc(C#N)c2)CC1 | -7.429%
44 | CCn1c(C(=O)N2CCN(CC[S+](C)[O-])CC2)cc2ccccc21 (configuration not stated) | 101.9%
45 | Cc1nc(C(NC(=O)CN(C)C(C)C)c2ccccc2F)no1 (configuration not stated) | -8.62%
46 | COc1ccccc1OCCC(=O)N1CCCC1Cn1cccn1 (configuration not stated) | 114.3%
47 | CCNc1nc(C)c(C(=O)N(C)Cc2nc(-c3ccncc3)no2)s1 | -39.74%
48 | CCN(Cc1cc(F)c(OC)c(Cl)c1)Cc1noc(CC(C)C)n1 | -0.0931%
49 | Cc1ccc(NS(C)(=O)=O)c(C(=O)NCCC(=O)NC(C)C)c1 | -8.186%
50 | c1cc(-c2noc([C@@H]3Cc4nc[nH]c4CN3)n2)ccn1 | -6.71%
51 | O=C1CCC2(CCCN(C(=O)c3ccoc3)C2)CN1CCc1c[nH]cn1 (configuration not stated) | 2.528%
52 | Cc1cc(N2CCCN(C(=O)Cc3ccc(O)c(Cl)c3)CC2)ccn1 | 6.362%
53 | O=C(CCN1CCN(c2ccc3nncn3n2)CC1)NC1CCCC1 | 0.1018%
54 | CCc1nc(C2CCCN2C(=O)CCCn2cncn2)no1 (configuration not stated) | 114.2%
55 | Fc1cccc(-c2nnn3c2COC(CNCc2nccs2)C3)c1.O=C(O)C(F)(F)F (configuration not stated) | -16.9%
56 | NC(=O)c1sc2ccccc2c1C1CCN(S(=O)(=O)N2CCOCC2)C1 (configuration not stated) | 162.8%
57 | C[C@H]1CCCCN1CCCNc1nccc(-c2c[nH][nH]c2=O)n1 | 112%
